# A549 viability: A549 cytotoxicity, counter-screen for Nrf2 inhibitors; A549 ARE-Fluc cells, CellTiter-Fluor viability, 18-24 h; Potency, µM (highest dose often 46 µM), without a hit: at the top dose activity change, negative = cytotoxicity, actives largely listed as inhibitors; 0.16% of 390,000 active; AID 504648; further: potency means the concentration at half of the fitted maximal effect
#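 A549 ARE-Fluc cells in 5% FBS OPTI-MEM, 5000 cells/well, rested 2 h then exposed to compounds in concentration-response for 18-24 h at 37 °C. Viability by CellTiter-Fluor fluorescence (Ex 405/Em 525) after 30 min; luciferase luminescence (BugLite, 15 min, RT) read afterwards.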
# KB-V1 MDR tox: KB-V1 MDR subline cytotoxicity. KB-V1 MDR cells viability, CellTiter-Glo, 72 h. Potency, µM (series often up to 46.1 µM), usual class: cytotoxic. 3.4% of 400,000 active. AID 1347076; further: potency means the concentration at half of the fitted maximal effect; nearly all actives have a fitted effect of over 60% in size
#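 KB-V1 cells (P-gp-expressing MDR subline of KB-3-1) in phenol-red-free DMEM with 10% FBS were exposed to library compounds over a concentration series for 72 h at 37 degrees C. Viability read by CellTiter-Glo luminescence; concentration-effect curves fitted after normalization.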
# PI4K2A inh: PI4K2A (human) kinase inhibition. Q9BTU6. 0.13% of 420,000 active. purified PI4K2A, ADP-Glo luminescence, 1 h; stronger effect = lower value. activity change, negative = inhibition, % at 76.9 µM; in the data active means activity change below about -50%; inconclusive means mostly about -30% to -49%;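 further: -100% = wells without enzyme as full effect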
# Target sequence (Q9BTU6 whole entry, looked up): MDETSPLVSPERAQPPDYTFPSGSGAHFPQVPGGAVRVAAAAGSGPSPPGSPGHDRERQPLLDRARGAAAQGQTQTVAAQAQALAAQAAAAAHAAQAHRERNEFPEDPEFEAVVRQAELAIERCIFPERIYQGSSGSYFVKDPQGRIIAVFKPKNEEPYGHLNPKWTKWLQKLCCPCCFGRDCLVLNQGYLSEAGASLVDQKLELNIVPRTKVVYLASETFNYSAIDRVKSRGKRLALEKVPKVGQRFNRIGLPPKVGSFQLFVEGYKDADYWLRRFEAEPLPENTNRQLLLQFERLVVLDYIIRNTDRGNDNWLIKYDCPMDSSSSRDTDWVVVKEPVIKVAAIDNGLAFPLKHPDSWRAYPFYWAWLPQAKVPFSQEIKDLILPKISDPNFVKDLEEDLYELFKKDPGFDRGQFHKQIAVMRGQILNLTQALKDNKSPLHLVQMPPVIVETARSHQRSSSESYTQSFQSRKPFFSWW
#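 In this quantitative HTS, ADP production by PI4K2A was quantified luminescently after 1 h at ambient temperature; 100 microM adenosine served as plate-quality control.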
# Giardia killer: Giardia lamblia killing; Giardia lamblia trophozoite viability; activity change, % at 7.66 µM, hits read low; 0.15% of 340,000 active; AID 540267; in the data active means activity change below about -80%; inconclusive means between about -30% and that limit;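 further: parasites exposed to compound for two days anaerobically before the ATP read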
#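 Luminescent ATP signal served as the viability read-out, measured 15-30 min after adding ATP detection reagent to trophozoites that had been incubated with compounds for 48 hrs at 37 deg C anaerobically at 100 cells/well.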
# Nrf2 block: inhibitors of Nrf2 signaling. 2.1% of 360,000 active. A549 ARE-Fluc reporter, luciferase luminescence, 18-24 h. Potency, µM (series often up to 46 µM), without a hit: top-dose activity change, negative = inhibition, usual class: inhibitors; further: potency means the concentration at half of the fitted maximal effect; nearly all actives have a fitted effect of over 60% in size
#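 Quantitative HTS in A549 cells stably bearing an antioxidant response element-firefly luciferase construct. Inhibition of Nrf2-driven transcription was scored by luminescence after 18-24 h of compound exposure at 37 °C.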
# KB-3-1 tox: kills parental KB-3-1 adenocarcinoma cells | Potency, µM (highest dose often 46.1 µM), actives largely listed as cytotoxic | KB-3-1 viability, CellTiter-Glo ATP luminescence, 72 h | 1.4% of 400,000 active; further: potency means the concentration at half of the fitted maximal effect; nearly all actives have a fitted effect of over 60% in size
#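 Using CellTiter-Glo luminescence, growth of non-resistant KB-3-1 adenocarcinoma cells is assessed 72 h after pin-tool compound addition at 37 °C. Normalized responses across the concentration series yield fitted curves.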
# The depositor's hits bear a star; i = inactive; u = inconclusive; x = no result shown; ! = repeats disagree. Sampled rows, rich in hits. Any-hit rate of the full collection: about 5.7%. Unless noted, the call rests on the fitted dose curve; in most records, active means well fitted curve in the direction sought with a large enough effect; inconclusive means small, poorly fitted or top-dose-only effect, or another doubt; inactive means no such curve, though single readings can be large; an effect the other way counts as inactive or inconclusive. Unless noted, on the % scale 0 is the no-effect control and ±100 the full control effect.
SMILES,A549 viability,KB-V1 MDR tox,PI4K2A inh,Giardia killer,Nrf2 block,KB-3-1 tox
N#CC(C#N)=Cc1cn(-c2ncc(C(F)(F)F)cc2Cl)c2ccccc12,-4.1%,u,54.9,1.2,x,i
CCOCCCN1C(=O)CN(C2CCCCCC2)C(=O)C1c1ccc(OCC)c(OC)c1 (stereo not drawn),0.6%,x,-4.2,x,x,x
CN(C)S(=O)(=O)c1cccc(-c2nnc(-c3ccccc3)o2)c1,-24.5%,23.1µM*,0.2,-1.6,3.9%,i
COc1ccc(CN2CCN(S(=O)(=O)c3ccc(NC(C)=O)cc3)CC2)cc1OC,12.9%,20.6µM*,-3.3,23.3,-34.0%,i
COc1ccc(S[C@]2(C(=O)N3CCCC3)CC(=O)N(c3ccsc3)[C@@H]2c2ccc(OC)cc2)cc1,x,x,-0.5,x,x,x
CCC(C)NC(=O)CSc1nc2ccsc2c(=O)n1-c1ccc(OC)cc1 (stereo not drawn),x,i,0.4,-0.7,u,i
CC(C)c1ccc(C(C)NC(=S)NC2CCCCC2)cc1 (stereo not drawn),9.3%,u,6.3,-3.3,18.4µM*,u
COc1ccc([N+](=O)[O-])cc1NC(=O)C(C)N(C)Cc1cccc(OC)c1OC (stereo not drawn),-8.3%,8.2µM*,6.3,14.7,u,i
COc1ccc(NC(=O)C2Cc3c(-c4cccc(NC(C)=O)c4)ccnc3O2)cn1 (stereo not drawn),x,i,5.2,x,x,4.61µM*
Cc1cc(C)cc(OCC(O)CN2CCC(CN3C(=O)c4cccc5cccc(c45)C3=O)CC2)c1 (stereo not drawn),u,5.8µM*,-2.3,10.6,18.4µM*,u
Cc1ccc(NC(=O)C2CCCN2S(=O)(=O)c2cccc3cccnc23)cc1C (stereo not drawn),0.9%,x,-0.8,x,-22.2%,x
O=C(CSc1nc2ccccc2c(=O)n1-c1ccc(F)cc1)NCc1ccco1,u,11.6µM*,-13.2,-12.0,x,i
O=C(COCc1ccccc1)N1CC[C@H]2[C@H](CCCN2Cc2ccc(F)cc2)C1,x,x,-2.1,x,x,x
O=C(/C=C/c1ccco1)NC(=S)Nc1ccccc1,0.1%,i,4.0,-19.1,u,i
COc1cc2c(c(OC)c1OC)C(c1ccc3c(c1)OCO3)CC(=O)O2 (stereo not drawn),-0.4%,i,-0.1,4.4,14.9%,i
CC(C)CC(Nc1ncnc2scc(-c3ccccc3)c12)C(=O)O (stereo not drawn),-2.9%,i,-1.6,5.8,-17.9%,i
COc1ccc(OC)c(/C=C2\Cc3ccccc3C2=O)c1,x,i,x,x,x,i
COC(=O)c1ccc(C(=O)OC)c(NC(=S)N2CC(C)CC(C)C2)c1 (stereo not drawn),6.3%,14.6µM*,-2.0,3.3,17.4%,i
CSc1cccc(NC(=O)CN2C(=O)COc3ccc(Cl)cc32)c1,0.8%,u,-5.6,x,16.4µM*,i
Cc1ccc(NC(=O)CCc2ccc(C)o2)c(C)c1,0.8%,u,4.0,u,7.3%,u
CCCSc1nnc2c(n1)OC(c1sccc1C)Nc1ccccc1-2 (stereo not drawn),13.5%,x,1.4,7.9,u,x
Cc1ccc[n+](/C(C(=S)NCc2ccco2)=C(/[O-])c2ccccc2Cl)c1,-1.1%,i,-5.4,-1.7,4.9%,u
O=C(CN1c2ccccc2Sc2ccccc21)NNC(=O)Nc1ccc(Cl)cc1,u,i,0.6,-3.0,18.4µM*,i
CCn1c(NC(=O)C(C)C)c2ccccc2nc1=O,-1.5%,i,4.6,-9.0,-16.1%,i
CC(C)N(Cc1nc(-c2ccccc2)no1)C(=O)CN1C(=O)c2ccccc2C1=O,-8.8%,10.3µM*,1.7,1.5,1.2%,i
SMILES,A549 viability,KB-V1 MDR tox,PI4K2A inh,Giardia killer,Nrf2 block,KB-3-1 tox
COC(=O)N/N=C/c1cc(Cl)cc(Cl)c1OCc1ccc(F)cc1,3.8%,23.1µM*,2.4,-11.4,-14.7%,i
CCn1c(=O)cc(SCC(=O)Nc2ccc(C)c(F)c2)c2ccccc21,-3.9%,i,-1.0,x,23.1µM*,i
COc1ccc(C2/C=C\CN(C(=O)c3ccc(C)cc3)C(C)C(=O)N2Cc2ccc(F)cc2)cc1 (stereo not drawn),u,x,x,14.6,u,x
COC1=C[C@H](C(=O)NCCNC(C)=O)[C@@]2(C)Cc3ccccc3[C@H]2CC1=O,x,x,-2.6,x,x,x
CC(C(=O)c1ccc(-c2ccccc2)cc1)[n+]1ccccc1 (stereo not drawn),u,i,-0.1,-14.0,7.31µM*,u
O=C(NCc1ccccn1)c1ccc(COc2ccc(Cl)cc2)o1,-0.9%,i,-1.9,-7.3,23.1µM*,i
CCOC(=O)c1c(NC(=O)C(=O)N/N=C/c2ccc(OCC)cc2)sc2c1CCCCC2,-2.4%,16.4µM*,-0.8,-3.0,15.3%,i
CC(C)[C@H]1COCCS(=O)(=O)N1Cc1cccc([N+](=O)[O-])c1,x,i,x,x,x,i
COc1ccc(-c2cc(C(F)(F)F)nc(NCc3ccco3)n2)cc1OC,-8.6%,2.31µM*,-4.9,-3.7,-13.7%,i
CCN(Cc1ccccc1)C(=O)C1CCN(Cc2ccc(OC)c(OC)c2OC)CC1,19.0%,8.2µM*,6.2,3.2,9.3%,i
Nc1cc(=O)[nH]c(=S)[nH]1,x,i,x,x,x,i
CCN(CC)CCN(C(=O)c1ccco1)c1nc2c(C)c(C)ccc2s1,3.1%,i,-0.8,x,11.7%,i
COc1ccc(OCc2cc(C(=O)N[C@H]3CCCCNC3=O)no2)c(Cl)c1,1.6%,i,1.7,0.2,u,i
CN(C(=O)c1coc(=O)c2ccccc12)c1ccc(F)cc1,-16.4%,i,0.4,-22.6,23.1µM*,i
Cc1ccc(NC(=O)CSC2=C(C#N)C(c3ccc4c(c3)OCO4)C3=C(CCCC3=O)N2)c(C)c1 (stereo not drawn),x,i,1.4,4.3,11.6µM*,i
CCc1cccc(NC(=O)CC(c2ccc(OC)cc2)N2Cc3ccccc3C2=O)c1 (stereo not drawn),-1.8%,x,3.3,x,4.5%,x
CCn1cc(C(=O)OCC(=O)OC2CC(C)CCC2C(C)C)c(=O)c2ccc(C)nc21 (stereo not drawn),u,i,16.7,-1.0,20.6µM*,u
Cc1cccc(N2CCN(S(=O)(=O)c3ccc(-c4coc(C)n4)cc3)CC2C)c1 (stereo not drawn),-2.9%,i,4.8,-9.0,u,i
COc1ccc(-c2nnc(SCc3nnc(-c4ccc(Cl)cc4)o3)n2-c2ccccc2)cc1,u,3.66µM*,-0.7,14.1,u,u
CC(=O)N1CCc2cc(S(=O)(=O)NCCC3=CCCCC3)ccc21,-11.1%,u,6.1,4.8,3.66µM*,i
